High-throughput results deposited in PubChem BioAssay by several laboratories.
eIF4E 4G PPI = blocks eIF4E binding to eIF4G. actives 0.37% (n = 220,000). inhibition, % at 21.7 µM. P63073+Q04637. TR-FRET eIF4E-eIF4GI(517-606) binding, 2 h;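 active = inhibition above about 30%, limit read from the data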;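 note: 0% = full FRET control wells and 100% = background wells lacking eIF4GI fragment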
Target sequence (P63073 whole entry, looked up, the tested form may be a part): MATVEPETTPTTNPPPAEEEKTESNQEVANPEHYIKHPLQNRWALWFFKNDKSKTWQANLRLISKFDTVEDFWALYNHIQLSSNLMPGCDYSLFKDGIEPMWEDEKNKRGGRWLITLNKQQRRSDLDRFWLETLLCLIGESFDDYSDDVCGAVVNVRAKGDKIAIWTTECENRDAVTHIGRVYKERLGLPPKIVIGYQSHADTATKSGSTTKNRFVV
Target sequence (Q04637 whole entry, looked up, the tested form may be a part): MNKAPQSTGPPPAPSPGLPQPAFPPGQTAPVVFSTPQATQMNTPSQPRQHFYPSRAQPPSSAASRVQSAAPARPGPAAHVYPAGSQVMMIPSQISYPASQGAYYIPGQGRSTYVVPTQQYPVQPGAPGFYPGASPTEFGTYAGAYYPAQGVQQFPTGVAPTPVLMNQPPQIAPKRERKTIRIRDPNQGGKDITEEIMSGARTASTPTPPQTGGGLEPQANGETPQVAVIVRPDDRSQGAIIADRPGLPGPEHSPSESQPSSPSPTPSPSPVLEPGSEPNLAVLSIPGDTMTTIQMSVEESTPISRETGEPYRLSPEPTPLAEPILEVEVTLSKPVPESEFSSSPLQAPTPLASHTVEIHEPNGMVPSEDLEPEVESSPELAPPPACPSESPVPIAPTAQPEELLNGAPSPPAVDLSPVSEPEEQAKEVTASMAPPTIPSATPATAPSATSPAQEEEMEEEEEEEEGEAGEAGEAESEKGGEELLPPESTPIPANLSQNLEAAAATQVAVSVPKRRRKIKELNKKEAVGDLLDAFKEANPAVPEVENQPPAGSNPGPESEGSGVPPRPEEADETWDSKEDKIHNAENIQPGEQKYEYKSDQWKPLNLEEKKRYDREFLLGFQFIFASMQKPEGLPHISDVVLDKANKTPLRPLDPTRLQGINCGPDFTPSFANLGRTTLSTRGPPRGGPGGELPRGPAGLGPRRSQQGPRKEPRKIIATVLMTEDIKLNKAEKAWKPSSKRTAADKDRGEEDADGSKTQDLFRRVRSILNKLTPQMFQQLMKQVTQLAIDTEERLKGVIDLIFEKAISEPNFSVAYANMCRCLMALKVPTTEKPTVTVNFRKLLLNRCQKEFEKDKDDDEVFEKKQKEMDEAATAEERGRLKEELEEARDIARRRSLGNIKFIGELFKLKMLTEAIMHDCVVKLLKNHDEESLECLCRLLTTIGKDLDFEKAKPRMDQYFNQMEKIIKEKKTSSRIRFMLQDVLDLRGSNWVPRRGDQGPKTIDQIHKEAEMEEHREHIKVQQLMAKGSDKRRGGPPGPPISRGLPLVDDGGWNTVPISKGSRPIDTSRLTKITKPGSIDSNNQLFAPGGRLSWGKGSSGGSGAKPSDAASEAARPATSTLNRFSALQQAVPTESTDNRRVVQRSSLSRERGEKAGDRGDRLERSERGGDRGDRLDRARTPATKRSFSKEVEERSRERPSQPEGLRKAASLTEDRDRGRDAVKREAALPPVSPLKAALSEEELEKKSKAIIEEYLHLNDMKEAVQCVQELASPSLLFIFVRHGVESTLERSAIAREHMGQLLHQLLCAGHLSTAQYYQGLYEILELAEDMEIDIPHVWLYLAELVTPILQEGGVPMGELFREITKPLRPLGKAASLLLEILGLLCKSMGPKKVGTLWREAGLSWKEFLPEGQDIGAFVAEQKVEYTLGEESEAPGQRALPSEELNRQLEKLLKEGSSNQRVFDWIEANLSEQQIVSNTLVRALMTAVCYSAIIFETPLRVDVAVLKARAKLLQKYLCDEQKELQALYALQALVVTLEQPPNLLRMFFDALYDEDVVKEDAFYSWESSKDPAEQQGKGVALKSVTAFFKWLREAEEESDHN
Insulin prom inh = TRM-6 insulin promoter activity inhibition. TRM-6 cells (human fetal islet line), insulin promoter-eGFP reporter, imaging; reporter expression induced with tamoxifen. inhibition, % at 2 µM. AID 1273. actives 0.9% (n = 130,000);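 active = inhibition above the mean plus 3 SD, with well images judged a real hit on visual review, cut at about 60% in these data, passing the limit was not always enough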
Autophagy mod = alters autophagy in cells; AID 463193; actives 0.98% (n = 190,000); MEF GFP-LC3 puncta imaging; test concentration mostly 10 µM; calls only at 10 µM (by protocol);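 active = percentage of spot-positive cells more than 3 SD above its plate mean, without a fluorescence outlier flag or 80% toxicity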;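 note: spot-positive cell cutoff set from DMSO-treated cells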
Ins promoter up = MIN6 insulin promoter up-regulation | z-score at 5 µM | MIN6 insulin promoter-GFP reporter, high-content imaging; stronger effect = higher value | actives 0.3% (n = 190,000);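 active = z-score above 3 at 5 µM with at least 500 cells counted in the well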
PERK inhibitor = inhibitors of human PERK kinase; CHO PERK-DD fusion, SEAP luminescence translation reporter; inhibition, % at 5.6 µM; actives 0.17% (n = 220,000);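 active = inhibition above the mean inhibition of all tested compounds plus 3 SD, set separately per screening campaign, cut at about 2.9% in these data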;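 note: PERK kinase domain activated by AP20187 dimerizer at 100 nM; 0% = DMSO with dimerizer and 100% = rapamycin at 8.4 µM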
Active calls of the source: *; i = inactive; x = no result given; + = active, no number; [ ] = another dose, or the depositor's remark. Rows were chosen to be rich in hits. Some 2% of all compounds tested hit in one or more screens of this group.

SMILES	eIF4E 4G PPI	Insulin prom inh	Autophagy mod	Ins promoter up	PERK inhibitor
CCOc1ccc(N=C(/C(C(=O)C(=O)N2CCOCC2)=C(\O)c2ccccc2)c2ccccc2)cc1	-5.7	-8.3	i	0.24	0.4
COc1cc(CC(=O)Nc2ccc3c(c2)CCC3)cc(OC)c1OC	59.6*[fluorescence artefact?]	-64.9	i	-0.46	-0.5
COc1ccc(/C=C2\SC(=S)N(CC(=O)N3CCN(C)CC3)C2=O)cc1	-1.1	x	x	0.24	-2.3
CCOC(=O)C(=O)Nc1ccc2c(c1)OCO2	-2.0	7.1	i	0.3	1.2
CCc1ccc(NC(=O)N(Cc2ccco2)C(C)c2cccs2)cc1 (centres undefined)	5.0	14.3	i	-1.01	-0.7
COc1ccc2cc(/C(C)=N/NC(=S)Nc3cc(S(=O)(=O)N4CCOCC4)ccc3N3CCOCC3)ccc2c1	2.4	x	+	-3.25	-0.2
COc1ccc(N2CCN(C(=O)CCCn3c(=O)[nH]c4cc(Cl)ccc4c3=O)CC2)cc1	1.7	74.2*	i	0.01	-1.1
N#C/C(=C\Nc1ccc(Cl)cc1)S(=O)(=O)c1ccccn1	2.8	x	x	0.91	0.6
CCOc1ccc(NC(=O)CCC(=O)NNC(=O)COc2ccccc2C)cc1	-0.4	x	+	1.45	-0.4
N#Cc1c(Nc2ccccc2)sc(C(=O)C2CC2)c1N	0.4	-45.2	i	-0.35	0.8
CC(C)C(c1nnnn1C1CCCC1)N1CCOCC1 (centres undefined)	-3.1	-469.2	i	3.02*	0.8
S=C(NCCc1ccccc1)Nc1cccc2cnccc12	-2.1	72.7*	i	-1.24	0.5
Fc1cccc(Cl)c1CSc1nnc2ccccn12	-0.1	x	i	1.47	-0.6
Cc1csc(NC(=O)C(NC(=O)c2ccccc2F)C(C)C)n1 (centres undefined)	0.9	-18.2	i	0.96	0.0
O=C(O)c1ccccc1-c1ccccc1C(=O)NCc1cccc(C(F)(F)F)c1	-0.2	x	i	0.96	0.3
Cc1ccc(-c2csc3ncnc(Sc4nnc(CN5CCCCCC5=O)o4)c23)cc1	-3.4	x	+	0.74	0.0
Cc1nc(Nc2cccc(C(F)(F)F)c2)nc2c1C(=O)CC(C)C2 (centres undefined)	-1.8	27.8	+	-0.06	1.1
O=C(O)c1ccc(N2C(=O)/C(=C/c3ccc(-c4ccc([N+](=O)[O-])cc4)o3)C=C2c2ccccc2)cc1	76.4*	-154.6	i	-1.39	0.2
O=C(COC(=O)C1CC2C=CC1C2)NCc1ccc(F)cc1 (centres undefined)	19.6	x	i	x	-0.2
COc1ccc(-c2cn[nH]c2N)c(OC)c1	1.6	83.6*	i	-1.32	0.2
COCC(C)n1c(C)cc(C(=O)Cn2c(=O)oc3ccccc32)c1C (centres undefined)	8.2	78.6*	i	-0.55	-0.3
O=C(Nc1ccc2nc(SCc3ccc(Cl)cc3)sc2c1)c1ccccc1C(=O)N1CCOCC1	-5.7	x	+	-0.87	-0.2
C=CCn1c(-c2ccccc2)n[nH]c1=S	-4.8	-81.4	i	x	1.2
CCc1nnc(NC(=O)c2cc(S(=O)(=O)N3CCCCC3)ccc2N2CCOCC2)s1	-3.1	-22.2	+	-0.03	0.7
Cc1ccc2c(CC(=O)NC3=NCCS3)coc2c1	3.0	14.3	i	x	1.3
SMILES	eIF4E 4G PPI	Insulin prom inh	Autophagy mod	Ins promoter up	PERK inhibitor
CC(C)C(=O)NNc1nc2ccccc2s1	3.9	11.4	i	0	1.0
O=C(CSc1nc2ccccc2n1CCc1ccccc1)c1ccc(O)c(O)c1	62.5*	x	i	1.33	1.3
Cc1ccc(-c2nnc(SCC(=O)n3c4c(c5ccccc53)CCCC4)o2)cc1	4.5	-15.6	i	-0.02	3.0*
Cc1ccc(SCC(=O)N2c3ccccc3Sc3ccccc32)cc1	-19.5	36.7	i	0.67	-1.0
Cc1cc(NC(=O)c2cc(C(C)(C)C)oc2C)no1	-6.3	x	x	-0.25	-1.4
Cc1nccn1-c1ccc(C(F)(F)F)cc1[N+](=O)[O-]	-5.8	72.7*	i	-0.32	0.5
CCOC(=O)Nc1nc(-c2ccccc2)c(C(=O)c2ccccc2)s1	-58.6	18.9	+	-0.18	-1.7
NC(=O)CSc1nnc(CNc2ccc(F)cc2)n1CC1CCCO1 (centres undefined)	3.1	54.5	i	x	3.0*
COC(CNc1cc(=O)oc2ccccc12)OC	-0.3	-22.9	i	x	-0.5
Cc1ccccc1C1NC(=S)NC2=C1C(=O)CCC2 (centres undefined)	-3.4	-57.9	i	0.67	2.1
COC(=O)c1ccc(=O)c2nc3/c(=C/O)c(O)cc(=O)c3[nH]c12	55.3*	x	x	x	-0.2
CCN(CC)S(=O)(=O)c1ccc(C(=O)C(C#N)c2ccccn2)cc1 (centres undefined)	-0.9	72.7*	i	0.81	-0.7
